What was measured:
Assay in all cases: log2 ratio of Biotin-Ahx-Ub-VS probe labelling (fragment/DMSO); higher = less target engagement (more negative = stronger competition), active = hit call of the paper (q ≤ 0.05, log2 ratio ≤ -1)
Details in all cases: compound concentration: 200 uM; treatment time: 3 h
ALG13 = target: T1, ALG13 (UniProt Q9NP73)
T1 sequence (whole entry): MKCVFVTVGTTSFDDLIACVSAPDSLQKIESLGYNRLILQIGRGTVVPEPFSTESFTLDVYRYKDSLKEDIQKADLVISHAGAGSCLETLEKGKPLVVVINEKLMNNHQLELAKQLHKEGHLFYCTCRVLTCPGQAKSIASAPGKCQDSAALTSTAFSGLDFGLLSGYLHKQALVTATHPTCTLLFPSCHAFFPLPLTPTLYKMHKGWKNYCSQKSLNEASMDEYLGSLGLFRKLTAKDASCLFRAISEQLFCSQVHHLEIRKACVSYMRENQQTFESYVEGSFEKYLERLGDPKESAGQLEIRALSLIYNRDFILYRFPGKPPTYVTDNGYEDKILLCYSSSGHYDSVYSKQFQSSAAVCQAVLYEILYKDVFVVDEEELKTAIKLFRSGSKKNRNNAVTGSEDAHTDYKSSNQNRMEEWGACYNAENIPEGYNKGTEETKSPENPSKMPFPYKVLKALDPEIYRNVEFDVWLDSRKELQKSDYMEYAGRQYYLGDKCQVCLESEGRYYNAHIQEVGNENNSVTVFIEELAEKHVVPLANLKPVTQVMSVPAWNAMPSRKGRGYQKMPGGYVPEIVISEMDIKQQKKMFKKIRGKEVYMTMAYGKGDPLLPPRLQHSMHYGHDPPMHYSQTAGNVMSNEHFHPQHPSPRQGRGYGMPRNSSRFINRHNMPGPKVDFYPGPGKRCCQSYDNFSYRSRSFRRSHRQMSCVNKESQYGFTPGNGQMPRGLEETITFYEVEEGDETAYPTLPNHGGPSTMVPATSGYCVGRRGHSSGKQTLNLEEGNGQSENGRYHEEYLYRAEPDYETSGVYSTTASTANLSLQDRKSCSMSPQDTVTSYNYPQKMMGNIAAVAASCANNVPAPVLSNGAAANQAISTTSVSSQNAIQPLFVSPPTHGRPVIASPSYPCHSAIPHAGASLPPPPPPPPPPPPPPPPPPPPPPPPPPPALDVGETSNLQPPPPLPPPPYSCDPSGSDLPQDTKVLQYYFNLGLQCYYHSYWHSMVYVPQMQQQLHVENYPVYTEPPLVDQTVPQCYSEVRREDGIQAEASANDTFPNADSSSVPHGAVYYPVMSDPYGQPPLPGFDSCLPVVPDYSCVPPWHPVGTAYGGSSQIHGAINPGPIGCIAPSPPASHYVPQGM
Procedure, shortened: (§1)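 HEK293T lysate (495 µg per sample, in Tris/CHAPS/IGEPAL buffer with protease inhibitors) was treated in triplicate with fragment at 200 µM or with DMSO for 3 h. It was then treated with Biotin-Ahx-Ub-VS (0.5 µM final) for 1 h. Labelled DUBs were NeutrAvidin-enriched, digested with LysC and trypsin, and run by diaPASEF LC-MS/MS. Spectronaut label-free quantities were global-median-normalised. Values are average log2 ratios fragment/DMSO by unpaired t-test, using proteins with ≥2 unique peptides.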

ATXN3 = ATXN3 (UniProt P54252)
Procedure, shortened: as §1

BAP1 = target: T2, BAP1 (UniProt Q92560)
T2 sequence (whole entry): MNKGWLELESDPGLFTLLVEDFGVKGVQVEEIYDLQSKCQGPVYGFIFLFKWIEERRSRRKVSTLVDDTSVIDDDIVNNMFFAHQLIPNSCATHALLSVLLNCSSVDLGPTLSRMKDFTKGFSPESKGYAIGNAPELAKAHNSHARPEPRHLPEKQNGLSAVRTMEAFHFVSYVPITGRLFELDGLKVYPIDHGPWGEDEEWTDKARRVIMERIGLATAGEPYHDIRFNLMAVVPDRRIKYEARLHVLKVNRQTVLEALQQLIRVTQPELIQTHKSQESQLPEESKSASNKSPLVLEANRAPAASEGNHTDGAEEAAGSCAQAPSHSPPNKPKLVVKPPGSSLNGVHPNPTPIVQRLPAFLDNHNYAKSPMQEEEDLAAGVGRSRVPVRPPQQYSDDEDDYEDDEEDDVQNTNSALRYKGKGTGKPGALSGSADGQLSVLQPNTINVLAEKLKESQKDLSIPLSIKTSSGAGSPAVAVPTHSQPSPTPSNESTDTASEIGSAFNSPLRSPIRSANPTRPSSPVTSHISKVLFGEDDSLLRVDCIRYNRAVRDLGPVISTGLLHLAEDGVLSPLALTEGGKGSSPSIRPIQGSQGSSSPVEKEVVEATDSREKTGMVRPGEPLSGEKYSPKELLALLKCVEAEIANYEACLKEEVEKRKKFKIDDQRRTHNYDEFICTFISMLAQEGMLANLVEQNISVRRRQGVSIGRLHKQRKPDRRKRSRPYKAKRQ
Procedure, shortened: as §1

EIF3F = EIF3F (UniProt O00303)
Procedure, shortened: as §1

EIF3H = EIF3H (UniProt O15372)
Procedure, shortened: as §1

FAM105A = target: T3, FAM105A (UniProt Q9NUU6)
T3 sequence (whole entry): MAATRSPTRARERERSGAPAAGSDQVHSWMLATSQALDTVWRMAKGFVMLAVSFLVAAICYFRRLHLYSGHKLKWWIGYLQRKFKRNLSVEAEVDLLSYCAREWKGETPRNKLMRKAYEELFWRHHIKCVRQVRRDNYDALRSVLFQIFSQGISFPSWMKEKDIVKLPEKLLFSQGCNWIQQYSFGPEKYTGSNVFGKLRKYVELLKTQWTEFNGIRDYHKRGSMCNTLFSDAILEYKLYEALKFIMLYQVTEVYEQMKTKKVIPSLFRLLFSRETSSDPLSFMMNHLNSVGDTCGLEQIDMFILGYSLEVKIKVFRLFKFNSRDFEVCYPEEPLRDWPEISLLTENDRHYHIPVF
Procedure, shortened: as §1

OTUB1 = OTUB1 (UniProt Q96FW1)
Procedure, shortened: as §1

OTUD4 = target: T4, OTUD4 (UniProt Q01804)
T4 sequence (whole entry): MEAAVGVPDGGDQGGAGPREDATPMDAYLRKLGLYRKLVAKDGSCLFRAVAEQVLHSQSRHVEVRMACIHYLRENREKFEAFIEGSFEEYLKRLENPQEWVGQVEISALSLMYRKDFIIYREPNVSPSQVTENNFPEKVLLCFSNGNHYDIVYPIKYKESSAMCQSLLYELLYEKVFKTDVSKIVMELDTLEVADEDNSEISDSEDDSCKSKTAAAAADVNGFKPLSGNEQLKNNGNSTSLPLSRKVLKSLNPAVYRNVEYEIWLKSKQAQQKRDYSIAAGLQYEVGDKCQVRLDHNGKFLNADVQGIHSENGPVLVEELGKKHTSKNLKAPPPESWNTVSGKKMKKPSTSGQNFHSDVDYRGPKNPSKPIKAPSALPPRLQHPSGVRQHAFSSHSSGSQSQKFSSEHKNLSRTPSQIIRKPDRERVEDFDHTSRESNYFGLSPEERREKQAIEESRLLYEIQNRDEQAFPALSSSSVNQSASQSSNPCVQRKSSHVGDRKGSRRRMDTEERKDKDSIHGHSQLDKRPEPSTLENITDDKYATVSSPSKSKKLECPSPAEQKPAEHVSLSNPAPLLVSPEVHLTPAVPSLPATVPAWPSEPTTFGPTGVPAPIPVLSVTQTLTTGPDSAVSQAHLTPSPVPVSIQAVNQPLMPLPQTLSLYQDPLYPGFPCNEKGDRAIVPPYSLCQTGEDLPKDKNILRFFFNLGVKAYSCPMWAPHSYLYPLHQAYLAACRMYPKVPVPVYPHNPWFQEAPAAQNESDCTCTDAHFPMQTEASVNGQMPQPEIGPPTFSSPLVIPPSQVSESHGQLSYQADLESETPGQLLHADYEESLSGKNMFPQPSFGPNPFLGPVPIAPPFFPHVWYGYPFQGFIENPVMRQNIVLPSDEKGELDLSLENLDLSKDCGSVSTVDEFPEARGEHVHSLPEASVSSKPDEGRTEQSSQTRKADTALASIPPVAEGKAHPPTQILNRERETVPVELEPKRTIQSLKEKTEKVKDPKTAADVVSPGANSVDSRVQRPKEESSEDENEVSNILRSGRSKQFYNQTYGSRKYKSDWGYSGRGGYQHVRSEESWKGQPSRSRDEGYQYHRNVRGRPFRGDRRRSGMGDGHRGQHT
Procedure, shortened: as §1

OTUD5 = target: T5, OTUD5 (UniProt Q96G74)
T5 sequence (whole entry): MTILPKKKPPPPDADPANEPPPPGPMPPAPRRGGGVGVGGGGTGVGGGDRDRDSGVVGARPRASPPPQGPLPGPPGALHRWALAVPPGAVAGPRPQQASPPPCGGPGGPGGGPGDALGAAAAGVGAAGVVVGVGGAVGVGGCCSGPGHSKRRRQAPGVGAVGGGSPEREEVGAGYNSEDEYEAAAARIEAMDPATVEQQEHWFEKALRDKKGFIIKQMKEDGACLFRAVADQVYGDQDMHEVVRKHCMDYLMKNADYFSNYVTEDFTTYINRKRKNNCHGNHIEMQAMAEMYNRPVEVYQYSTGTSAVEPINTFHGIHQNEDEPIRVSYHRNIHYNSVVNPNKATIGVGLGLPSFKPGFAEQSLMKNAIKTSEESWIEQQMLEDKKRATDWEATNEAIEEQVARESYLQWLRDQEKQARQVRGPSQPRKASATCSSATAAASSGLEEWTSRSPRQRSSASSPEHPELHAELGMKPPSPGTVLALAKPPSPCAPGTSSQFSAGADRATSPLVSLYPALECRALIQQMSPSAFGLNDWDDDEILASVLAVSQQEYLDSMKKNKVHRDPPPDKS
Procedure, shortened: as §1

Measured: log2 ratio of Biotin-Ahx-Ub-VS probe labelling

Sequence of OTUB1 (Q96FW1 whole entry): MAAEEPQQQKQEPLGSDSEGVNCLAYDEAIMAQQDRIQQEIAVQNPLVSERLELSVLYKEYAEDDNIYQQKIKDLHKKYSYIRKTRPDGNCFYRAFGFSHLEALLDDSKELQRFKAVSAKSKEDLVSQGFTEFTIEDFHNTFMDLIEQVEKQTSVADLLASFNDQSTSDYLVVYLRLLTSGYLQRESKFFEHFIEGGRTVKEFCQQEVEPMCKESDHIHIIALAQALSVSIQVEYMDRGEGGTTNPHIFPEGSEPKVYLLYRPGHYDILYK
Sequence of EIF3F (O00303 whole entry): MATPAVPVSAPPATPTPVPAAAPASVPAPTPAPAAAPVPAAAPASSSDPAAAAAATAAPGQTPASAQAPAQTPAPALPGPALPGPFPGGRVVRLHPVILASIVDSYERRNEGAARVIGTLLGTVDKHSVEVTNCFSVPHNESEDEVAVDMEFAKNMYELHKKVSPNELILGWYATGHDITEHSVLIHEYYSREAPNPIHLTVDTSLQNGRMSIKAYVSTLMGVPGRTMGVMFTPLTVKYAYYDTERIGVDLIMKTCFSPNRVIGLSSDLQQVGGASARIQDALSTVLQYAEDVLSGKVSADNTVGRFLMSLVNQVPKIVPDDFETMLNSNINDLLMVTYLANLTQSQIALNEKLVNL
Sequence of ATXN3 (P54252 whole entry): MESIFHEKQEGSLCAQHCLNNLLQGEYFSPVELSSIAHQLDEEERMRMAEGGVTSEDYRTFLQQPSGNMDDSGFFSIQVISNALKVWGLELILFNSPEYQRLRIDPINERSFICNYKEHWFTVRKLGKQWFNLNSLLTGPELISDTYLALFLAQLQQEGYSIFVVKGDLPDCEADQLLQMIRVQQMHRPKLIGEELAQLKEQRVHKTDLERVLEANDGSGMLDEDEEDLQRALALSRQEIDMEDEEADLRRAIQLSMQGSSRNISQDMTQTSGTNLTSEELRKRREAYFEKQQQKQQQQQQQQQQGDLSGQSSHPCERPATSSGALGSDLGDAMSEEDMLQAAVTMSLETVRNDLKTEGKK
Sequence of EIF3H (O15372 whole entry): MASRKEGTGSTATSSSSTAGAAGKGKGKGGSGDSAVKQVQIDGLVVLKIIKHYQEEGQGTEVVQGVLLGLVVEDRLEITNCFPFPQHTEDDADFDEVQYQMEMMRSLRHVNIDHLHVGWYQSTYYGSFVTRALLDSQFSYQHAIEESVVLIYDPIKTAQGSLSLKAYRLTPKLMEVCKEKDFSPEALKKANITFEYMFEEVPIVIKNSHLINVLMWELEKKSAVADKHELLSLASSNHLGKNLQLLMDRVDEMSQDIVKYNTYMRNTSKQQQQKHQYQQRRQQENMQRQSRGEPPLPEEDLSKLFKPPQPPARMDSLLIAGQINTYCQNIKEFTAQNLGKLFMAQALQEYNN

CCC1c2ccsc2CCN1C(=O)CCl (centres undefined)
inactive: ALG13 0.127 | ATXN3 -0.424 | BAP1 -0.48 | EIF3F -0.262 | EIF3H 0.089 | FAM105A 0.09 | OTUB1 0.0848 | OTUD4 -0.658
active: OTUD5 -1.15

— the supplement of paper PMC11732987, “Enantioselective OTUD7B fragment discovery through chemoproteomics screening and high-throughput optimisation” (Communications Chemistry, 2025)
